Results: PubChem BioAssay AID504332 (National Center for Advancing Translational Sciences (NCATS), 2011)
About 31,000 (8.9%) of roughly 350,000 compounds were called active. Inconclusive results (about 15%) are left out. The entries come from a sample that favours actives as a whole. Unmarked numbers belong to inactive results. Calls come from the whole dose curve; as a rule, active = well fitted inhibition curve with a large enough effect; inconclusive = small, poorly fitted or top-dose-only effect; inactive = no such curve, though single readings can be large or run the other way.

These molecules were tested against Histone-lysine N-methyltransferase EHMT2 (Homo sapiens) (UniProt Q96KQ7) (assay: qHTS Assay for Inhibitors of Histone Lysine Methyltransferase G9a). Settings: G9a H3K9 monomethylation, AlphaScreen, 2 h; series mostly up to 59 µM; activity, negative = inhibition: at the top concentration.
Histone-lysine N-methyltransferase EHMT2 (Homo sapiens), sequence (Q96KQ7 913-1193 limits assumed): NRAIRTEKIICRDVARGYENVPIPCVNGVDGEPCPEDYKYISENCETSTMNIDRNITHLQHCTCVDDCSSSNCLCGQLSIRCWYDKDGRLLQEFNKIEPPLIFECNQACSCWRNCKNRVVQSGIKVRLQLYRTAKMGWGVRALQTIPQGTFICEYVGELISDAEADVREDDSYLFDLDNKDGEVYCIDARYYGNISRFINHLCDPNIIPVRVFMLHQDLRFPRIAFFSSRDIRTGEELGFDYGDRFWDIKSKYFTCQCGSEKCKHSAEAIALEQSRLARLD
Outline: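 Signal arises when biotinylated H3K9 peptide, once monomethylated, bridges streptavidin donor and antibody-captured acceptor beads. Enzyme at 20 nM was preincubated 15 min with test compounds; peptide 500 nM and SAM 20 uM then reacted for 2 h.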
% is set by controls: 0 for no effect and ±100 for the full control effect; potency is the fitted concentration of half-maximal effect.
Note: nearly all actives have a fitted effect of over 75% in size.

SMILES	Potency	activity, negative = inhibition
CCNC(=O)Cn1nc(C)n2c(cc3c(OC)cccc32)c1=O		11.3%
O=C(CSc1nnc(-c2cccnc2)n1Cc1ccco1)c1ccc(Cl)c(Cl)c1	50.1 µM (active)	
COc1ccc(-n2c(C)nc3c(cnn3-c3ccc(F)cc3)c2=O)cc1		0.269%
O=C(CN1CCN(CC(=O)Nc2ccc3c(c2)OCO3)CC1)Nc1ccc(F)cc1		-4.1% [at 2.33 µM]
Cc1ccc(NNC(=O)c2c(F)cccc2Cl)cc1Cl		-32% [at 102 µM]
COc1cccc(NC(=O)COC(=O)/C=C/c2ccco2)c1		13.7% [at 2.33 µM]
CCOc1ccc(CC(=O)NC2CCN(Cc3ccccc3)CC2)cc1		-4.74% [at 102 µM]
CCOc1ccc(C(=O)NCCCN2CCCC2=O)cc1		-47.7%
O=C(CCN1CCN(C/C=C/c2ccccc2)CC1)Nc1cccc(F)c1		-7.7% [at 102 µM]
COc1ccc(Nc2cc(=O)n(-c3ccccc3)c3c2c(=O)n(C)c(=O)n3C)cc1		-9.11% [at 102 µM]
Cc1ccnc(N2C(=O)c3ccccc3C2Nc2ccc3c(c2)OCCO3)c1 (stereo not given)	79.4 µM (active)	
O=C(Cc1ccc(Cl)cc1)NCc1nc(-c2ccccc2)no1		2.46% [at 102 µM]
COc1ccc2oc(C(=O)OCC(=O)N(CC(C)C)c3c(N)n(Cc4ccccc4)c(=O)[nH]c3=O)c(C)c2c1	39.8 µM (active)	
Cc1ccc(N/N=C2\COC(C)(C)CC2=O)cc1	44.7 µM (active)	
O=C(O)c1cc([N+](=O)[O-])c(Nc2cccc3ccccc23)c([N+](=O)[O-])c1	44.7 µM (active)	
CCOC(=O)/C(C#N)=C/c1ccc(N2CCCCC2)cc1		442% [at 102 µM]
COC(=O)c1nc(NC(=O)c2ccc(C(C)(C)C)cc2)n[nH]1	31.6 µM (active)	
Cc1ccc(NC(=O)CSc2nnc(-c3cnccn3)n2Cc2ccco2)cc1C		7.37% [at 12.7 µM]
COc1cc(Cl)c(NC(=O)C(NS(=O)(=O)c2cccs2)C(C)C)c(OC)c1 (stereo not given)		10.2%
COC(CCN(C)C)(c1ccccc1)c1ccccc1	inactive	
CCOC(=O)c1c(C)[nH]c(CCC(=O)NCCCN2CCN(c3cccc(Cl)c3)CC2)c1C		1.4%
CCOc1ccc(OCC)c(NC(=O)C(NS(=O)(=O)c2ccc3c(c2)oc(=O)n3C)C(C)C)c1 (stereo not given)	56.2 µM (active)	
Cc1ccc(Cl)c(OCC(=O)NN2CCN(C)CC2)c1		7.88% [at 102 µM]
CCS(=O)(=O)Nc1ccc(C2=NN(S(=O)(=O)c3ccc(F)cc3)C(c3ccco3)C2)cc1 (stereo not given)	79.4 µM (active)	

SMILES	Potency	activity, negative = inhibition
CC(NCC(=O)Nc1cc(Cl)cc(Cl)c1)c1ccccc1 (stereo not given)		-0.468% [at 102 µM]
CCN(CC)CCNc1ncnc2c1cnn2-c1cc(Cl)ccc1C		-26.5%
COc1ccc(C)cc1S(=O)(=O)Nc1cc2c3c(c1)CCC(=O)N3CCC2		5.66% [at 102 µM]
COCC(=O)N1CCCC(C(=O)c2ccc(C(F)(F)F)cc2)C1 (stereo not given)		-9.75% [at 102 µM]
Cc1ccc(S(=O)(=O)c2ccc(Oc3ccccc3)cc2)cc1		65.5%
CCOC(=O)c1[nH]c(C)c(CCC(=O)N2CCN(c3ccccc3)CC2)c1C		-27.2%
Cc1ccc(NC(=O)C(c2ccccc2)N2CCN(C(=O)c3ccco3)CC2)cc1 (stereo not given)		-37.3% [at 12.7 µM]
Cn1c(=O)c2c(nc(Oc3ccc(C#N)cc3)n2Cc2ccc(Cl)cc2Cl)n(C)c1=O		26.9%
COc1ccc(NC(=O)Cn2c(=O)n(CCC(C)C)c(=O)c3cccnc32)cc1Cl		-0.386%
COc1ccc(CNC(=O)CSc2n[nH]c(-c3ccc(F)cc3)n2)cc1		0.544%
C[C@H](NC(=O)[C@@H]1Cc2ccccc2CN1C(=O)OC(C)(C)C)C(=O)NC1CCCC1		19.8% [at 102 µM]
COc1ccccc1OCCOc1ccc(/C=N/n2cnnc2)cc1		-8.1% [at 12.7 µM]
CC1CCCCC12NC(=O)N(CC(=O)Nc1ccc(S(=O)(=O)Nc3ncccn3)cc1)C2=O (stereo not given)		-10.5% [at 12.7 µM]
C=CCn1c(CCNC(=O)c2cccs2)n[nH]c1=S	11.2 µM (active)	
CC(=O)Nc1ccc(S(=O)(=O)N2CCN(C3CCCCCCC3)CC2)cc1		6.22%
COc1ccccc1C(=O)NC(CCSC)C(=O)NNC(=O)c1ccccc1C (stereo not given)		25.8% [at 0.501 µM]
CCN(CC)CC(=O)c1c[nH]c2ccc(OC)cc12		-8.26% [at 102 µM]
COc1ccc2oc(C(=O)N(CC(C)C)C3CCS(=O)(=O)C3)c(C)c2c1 (stereo not given)		7.64% [at 0.501 µM]
Cc1cccc(N2CCN(c3c(CN4CCCC4)c(=O)oc4ccccc34)CC2)c1C		-1.43%
Cc1cccc(Cn2c(SCCO)nc3c2c(=O)n(C)c(=O)n3C)c1		-2.49% [at 102 µM]
O=C(Nc1ccccc1F)c1ccc2c(c1)OCO2		-7.42% [at 0.501 µM]
CSc1ccccc1NC(=O)COC(=O)CCCOc1ccc(C)cc1		61.2% [at 102 µM]
Cc1cccc(N2CCN(C3=C(c4ccccc4)C(=O)c4ccccc43)CC2)c1C	3.55 µM (active)	
CCCCSCCCNC(=O)C1CCC(CNS(=O)(=O)c2ccc(NC(C)=O)cc2)CC1 (stereo not given)		16.1% [at 102 µM]

SMILES	Potency	activity, negative = inhibition
COc1ccc(CN2CCN(C(=O)c3cc(C4CC4)nn3-c3ccccc3)CC2)cc1F		-5.17%
CNS(=O)(=O)c1cccc(C(=O)NC2CCCc3ccccc32)c1 (stereo not given)		-3.96% [at 102 µM]
Cc1ccsc1CN(C(=O)c1oc2ccc(Br)cc2c1C)C1CCS(=O)(=O)C1 (stereo not given)		-4.15%
Cc1ccc(C(=O)Nc2sc(Cc3ccc4c(c3)OCO4)c(C)c2C(N)=O)cc1	50.1 µM (active)	
Cc1ccc([C@@H]2CC=C(C(=O)O)[C@H](c3cccc(Cl)c3)N2S(=O)(=O)c2ccc(C)cc2)cc1		3.76% [at 2.33 µM]
CCOc1ccc(N/C(N)=N/c2nc(C)c(C)c(=O)[nH]2)cc1	50.1 µM (active)	
Cc1c(-c2cccc(NC(=O)C(C)(C)C)c2)nc2ncccn12		9.24%
CCCNc1ncnc2c1c(-c1ccccc1)cn2-c1ccc(OCC)cc1		-35.9%
CCCCC/C=C/C1=CC(=O)C[C@H](c2ccc(Cl)cc2)C1		8.79% [at 0.501 µM]
O=C(Nc1ccccc1Cl)N1CCC(CN2CCCCC2)CC1		-2.61%
COc1ccc2[nH]cc(CCN3C(=O)c4ccc(C(=O)O)cc4C3=O)c2c1		8.52% [at 102 µM]
CCOC(=O)CCCN1CC(O)=C(c2nc3ccccc3s2)C1=N		-0.107% [at 102 µM]
O=C(NCCc1ccc(F)cc1)c1ccc2nccnc2c1		-12.4% [at 12.7 µM]
Cc1ccccc1NC(=S)N(CCCN1CCOCC1)Cc1cccs1		15%
Cc1ccc(-c2noc(-c3nnn(-c4cccc(C(F)(F)F)c4)c3N)n2)cc1		-6.96%
O=C(O)C1CCCN1S(=O)(=O)c1ccc(Br)cc1 (stereo not given)		-11.1% [at 0.501 µM]
COc1cccc(NC(=O)CN(C)C(=O)Cc2ccc(Cl)cc2Cl)c1		1.78% [at 102 µM]
CCOC(=O)c1ccc(N2C(=O)CC(N3CCC(C(=O)OCC)CC3)C2=O)cc1 (stereo not given)	35.5 µM (active)	
Cc1nc2ccc(S(=O)(=O)N(CC(=O)Nc3ccc(F)cc3)Cc3ccccc3)cc2s1	inactive	
O=C(Nc1ccccc1)C1CCN(C(=O)c2ccc(Br)cc2)CC1		-4.25% [at 102 µM]
O=C1CCCC2=C1C(c1cccs1)CC(=O)N2c1ccc(F)cc1 (stereo not given)		-0.558% [at 102 µM]
CC(C(=O)NC1CCCC1)N1CCN(S(=O)(=O)c2ccccc2Cl)CC1 (stereo not given)		1.28% [at 0.501 µM]
CC(C)(C)c1ccc(OCC(=O)N2CCC(c3nc4ccccc4s3)CC2)cc1		-7.56%
CC/C(O)=N\S(=O)(=O)c1ccc(N=NN(C)C)cc1		-8.72%

SMILES	Potency	activity, negative = inhibition
CC(=O)NS(=O)(=O)c1ccc2c(c1)Cc1cc(S(=O)(=O)NC(C)=O)ccc1-2		-3.76% [at 0.501 µM]
COc1ccccc1NC(=S)N1CCN(c2ccc(F)cc2)CC1		-4.21% [at 0.501 µM]
Cc1cc(-c2ccccc2)n2nc(-c3ccccc3)cc2n1		276%
O=C(Nc1ccc2c(c1)OCO2)C1CC(c2c(F)cccc2Cl)=NO1 (stereo not given)	44.7 µM (active)	
O=C(CSc1nnc(N2CCOCC2)n1-c1cccc(F)c1)N1CCN(c2ccccn2)CC1		-9.34% [at 12.7 µM]
COc1ccc(NC(=O)c2cn(-c3ccccc3)nc2SC)cc1	39.8 µM (active)	
Cc1[nH]c2ccc(S(N)(=O)=O)cc2c1C		-7.63%
CCc1ccccc1OCCSc1nc(-c2cccs2)nc2cc(=O)[nH]n12		8.02%
CC(C)c1ccc2oc(=O)cc(CN3CCN(Cc4ccccc4)CC3)c2c1	50.1 µM (active)	
CC(C)Nc1nnc(SC(C)C(=O)N(C)C2CCCCC2)s1 (stereo not given)		7.92% [at 0.501 µM]
COc1ccc(-n2c(SC)nc3sc4c(c3c2=O)CCN(C(C)=O)C4)cc1		12%
Cc1cccc(-n2ncc(Cl)c(Cl)c2=O)c1		-6.01% [at 102 µM]
CCOc1ccc(NC(=O)CN(C)C(=O)COc2cccc(CC)c2)cc1OCC		-17.2% [at 0.501 µM]
O=C(OCC(=O)N1CCc2ccccc21)C1CCCN1S(=O)(=O)c1ccc(Cl)cc1 (stereo not given)		0.8% [at 2.33 µM]
CCc1ccccc1NC(=O)c1sc2nc3c(cc2c1N)CN(Cc1ccccc1)CC3		-9.21%
CCCN(CCC)CCCNC(=O)Cn1ncc2c3ccccc3n(Cc3ccccc3)c2c1=O		-10.6%
O=C(CSc1nc2ccc([N+](=O)[O-])cc2[nH]1)c1ccc(Cl)cc1	5.01 µM (active)	
COc1ccc(S(=O)(=O)N2CCN(CC(=O)N3c4ccccc4CC3C)CC2)cc1OC (stereo not given)	56.2 µM (active)	
Cc1ccc2c(=O)cc(C(=O)Nc3sc4c(c3C(=O)NCc3cccnc3)CCCC4)oc2c1		-3.78%
O=C(CC1Nc2ccccc2NC1=O)Nc1ccccc1NC(=O)CC1Nc2ccccc2NC1=O (stereo not given)		-46.1% [at 102 µM]
Cc1ccc(NC(=O)CCN2C(=O)c3ccccc3C2=O)cc1C		4.98% [at 102 µM]
COc1cc(C2C(C(=O)c3ccco3)=C(O)C(=O)N2c2cc(C)on2)ccc1OCc1ccccc1 (stereo not given)		-10.4% [at 102 µM]
Cc1cccc(N2CCN(C(=O)CCn3c(=O)c4cccn4c4cccnc43)CC2C)c1 (stereo not given)		-36%
